In PubChem BioAssay (EPA / NIEHS):
A structure can be active in one record and inactive in another. Active and inactive are the calls of the source. Rule for the calls: active = hit-call score of the fitted dose curve at least 0.9, where 1 is the maximum; inactive = score below 0.9.

Legend:
[1] = ATG_M_32_CIS: Attagene CIS-FACTORIAL HepG2 Assay for M32 Transcription Factor (Internal Marker) (AID 2282949); settings: HepG2 Attagene cis-factorial M32 reporter, mRNA; actives raise or lower the signal;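 note: background control marker of the multiplexed CIS panel rather than a real target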
Summary of the method: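 Using DMSO as baseline, bidirectional curve fits were applied to reporter mRNA signals. These came from transiently transfected HepG2 cells exposed for 24 h, with RNA analysed by RT-PCR, FAM primer extension, HpaI digestion and CE.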

[2] = ATG_M_06_CIS: Attagene CIS-FACTORIAL HepG2 Assay for M06 Transcription Factor (Internal Marker) (AID 2282950); settings: HepG2 Attagene CIS-FACTORIAL M06 internal marker reporter; actives raise or lower the signal
Summary of the method: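 Cells (HepG2, transiently carrying cis-driven reporter units) receive chemical for 24 h before RNA isolation. Reporter cDNA is PCR-amplified, FAM-labelled by primer extension, HpaI-digested and sized on a capillary analyser.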

[3] = biological target: Hypoxia-inducible factor 1-alpha (Homo sapiens) (UniProt Q16665); assay: ATG_HIF1a_CIS: Attagene CIS-FACTORIAL HepG2 Assay for human Hypoxia Inducible Factor 1 (HIF1A) (AID 2282951); settings: HepG2 Attagene cis-factorial HIF1a reporter transcription; actives raise or lower the signal
Summary of the method: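 Dosed 24 h, transfected HepG2 cells yielded total RNA whose reporter transcripts were RT-PCR-amplified and sized by capillary electrophoresis using fluorescent labelling; DMSO defined baseline, with gain and loss of signal both fitted.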

[4] = biological target: Hepatocyte nuclear factor 6 (Homo sapiens) (UniProt Q9UBC0); assay: ATG_HNF6_CIS: Attagene CIS-FACTORIAL HepG2 Assay for human Hepatocyte Nuclear Factor 6 (HNF6) (AID 2282952); settings: HepG2 Attagene cis-factorial HNF6 reporter transcription; actives raise or lower the signal
Summary of the method: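 Twenty-four-hour chemical treatment of reporter-transfected HepG2 cells precedes RNA isolation, DNase-treated reverse transcription and PCR of reporter sequences. Labelled fragments are sized by capillary electrophoresis and fitted bidirectionally versus DMSO.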

[5] = biological target: Heat shock factor protein 1 (Homo sapiens) (UniProt Q00613); assay: ATG_HSE_CIS: Attagene CIS-FACTORIAL HepG2 Assay for human Heat Shock Transcription Factor 1 (HSE) (AID 2282953); settings: HepG2 HSE cis-reporter, Attagene RNA transcription; actives raise or lower the signal
Summary of the method: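 Liver-derived HepG2 cells carry transiently introduced multiple reporter units governed by cis promoters. Reporter RNA measured 24 h post-dose through reverse transcription, PCR amplification, fluorescent labelling and capillary electrophoresis, normalised to DMSO.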

[6] = ATG_MRE_CIS: Attagene CIS-FACTORIAL HepG2 Assay for human Metal Responsive Element (MRE) (AID 2282954); settings: HepG2 MRE cis-reporter transcription, Attagene multiplex; actives raise or lower the signal
Summary of the method: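 Multiplexed cis-reporter assay in human HepG2 liver cells, 24 h incubation with test chemical. Reporter transcripts measured by RT-PCR and capillary electrophoresis; values from bidirectional curve fitting versus DMSO.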

[7] = ATG_PBREM_CIS: Attagene CIS-FACTORIAL HepG2 Assay for human Phenobarbital-responsive Enhancer Module (PBREM) (AID 2282955); settings: HepG2 PBREM cis-reporter, Attagene multiplexed transcription; actives raise or lower the signal
Summary of the method: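 Transfected liver-derived HepG2 cells exposed 24 h; PBREM reporter transcript quantified via RT-PCR and capillary electrophoresis, with activity in either direction referenced to DMSO.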

[8] = ATG_PXRE_CIS: Attagene CIS-FACTORIAL HepG2 Assay for human Pregnane X Receptor Element (PXRE) (AID 2282957); settings: HepG2 Attagene CIS-FACTORIAL PXRE reporter, mRNA; actives raise or lower the signal
Summary of the method: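 Bidirectional activity, baselined to DMSO, derived from reporter mRNA fluorescence (RT-PCR plus capillary electrophoresis) in HepG2 cells bearing cis-promoter reporter units, 24 h exposure.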

[9] = ATG_PPRE_CIS: Attagene CIS-FACTORIAL HepG2 Assay for human Peroxisome Proliferator-activated Response Element (PPRE) (AID 2282958); settings: HepG2 PPRE cis-element reporter, Attagene transcription factor profiling; actives raise or lower the signal
Summary of the method: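 Measured endpoint: PPRE-controlled reporter mRNA, detected by RT-PCR and capillary electrophoresis fluorescence, from transiently transfected HepG2 cells 24 h after dosing. Curves fitted in both directions using DMSO baseline.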

[10] = ATG_Sox_CIS: Attagene CIS-FACTORIAL HepG2 Assay for human SRY-box transcription factor (SOX) (AID 2282960); settings: HepG2 Attagene cis-factorial SOX reporter, mRNA; actives raise or lower the signal
Summary of the method: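 Gain- or loss-of-signal endpoint, fitted bidirectionally with DMSO as negative control. Based on reporter mRNA from transfected HepG2 cells harvested 24 h post-treatment and quantified via RT-PCR and capillary electrophoresis.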

[11] = biological target: Transcription factor Sp1 (Homo sapiens) (UniProt P08047); assay: ATG_Sp1_CIS: Attagene CIS-FACTORIAL HepG2 Assay for human Specificity Protein 1 (Sp1) (AID 2282961); settings: HepG2 Sp1 cis-reporter transcription, actives raise or lower the signal
Summary of the method: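 Endpoint reflects endogenous Sp1 transcriptional activity, not an exogenous fusion protein: HepG2 cells with transfected cis-regulated reporters, 24 h dosing, RT-PCR/capillary electrophoresis mRNA read-out, DMSO-normalised bidirectional fit.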

[12] = ATG_SREBP_CIS: Attagene CIS-FACTORIAL HepG2 Assay for human Sterol Regulatory Element Binding (SREBP) (AID 2282962); settings: HepG2 Attagene cis-factorial SREBP reporter, mRNA; actives raise or lower the signal
Summary of the method: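 Endogenous factor activity is measured in HepG2 through multiplexed reporter units under cis-element control. Following a 24 h incubation, reporter transcripts are reverse-transcribed, PCR-amplified and sized by capillary electrophoresis; activity is fitted in both directions relative to DMSO.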

[13] = biological target: Signal transducer and activator of transcription 3 (Homo sapiens) (UniProt P40763); assay: ATG_STAT3_CIS: Attagene CIS-FACTORIAL HepG2 Assay for human Signal Transducer and Activator of Transcription 3 (STAT3) (AID 2282963); settings: HepG2, Attagene cis-factorial STAT3 reporter transcription; actives raise or lower the signal
Summary of the method: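 Cis-factorial format: endogenous transcription factors in HepG2 drive transfected reporter units. After 24 h treatment, reporter RNA was reverse-transcribed, amplified, FAM-labelled and HpaI-digested before CE analysis; activity scored in both directions against DMSO.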

[14] = ATG_TA_CIS: Attagene CIS-FACTORIAL HepG2 Assay for human TA Basal Promoter (AID 2282964); settings: HepG2 Attagene CIS-factorial TA basal promoter reporter; actives raise or lower the signal
Summary of the method: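 Background internal-marker endpoint from a 52-component HepG2 cis-reporter panel. Cells treated 24 h; reporter transcripts quantified via RT-PCR and CE fluorescence against DMSO baseline.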

[15] = ATG_TCF_b_cat_CIS: Attagene CIS-FACTORIAL HepG2 Assay for human T-Cell-Factor with beta-catenin (TCF/b-cat) (AID 2282965); settings: HepG2 TCF/beta-catenin cis-reporter transcription, actives raise or lower the signal
Summary of the method: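 Measured: reporter mRNA in HepG2 transiently transfected with cis-promoter reporter units, 24 h after chemical addition. Fitting was bidirectional, DMSO as negative control.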

[16] = ATG_TAL_CIS: Attagene CIS-FACTORIAL HepG2 Assay for human TAL Basal Promoter (AID 2282966); settings: HepG2 Attagene cis-factorial TAL promoter reporter; actives raise or lower the signal;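 note: background control endpoint measuring basal TAL promoter reporter mRNA not a specific factor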
Summary of the method: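 Human hepatoma HepG2 cells, transfected with promoter-regulated reporter units, were treated 24 h. Reporter transcript levels, measured through RT-PCR and capillary electrophoresis, were fitted for gain or loss relative to DMSO.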

[17] = ATG_TGFb_CIS: Attagene CIS-FACTORIAL HepG2 Assay for human Transforming Growth Factor (TGF) (AID 2282967); settings: HepG2 Attagene CIS TGFb reporter, mRNA transcription; actives raise or lower the signal
Summary of the method: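 Liver HepG2 line, cis-factorial reporter panel, 24 h dosing. Quantitation: RT-PCR products labeled with 6-FAM, cut with HpaI, resolved by capillary electrophoresis; DMSO-referenced bidirectional analysis.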

[18] = ATG_VDRE_CIS: Attagene CIS-FACTORIAL HepG2 Assay for human Vitamin D Receptor Element (VDRE) (AID 2282968); settings: HepG2 VDRE cis-reporter transcription, actives raise or lower the signal
Summary of the method: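 Measures endogenous factor activity through cis-element-driven reporter transcripts in transiently transfected HepG2. Cells are treated 24 h; reporter mRNA is quantified by RT-PCR and capillary electrophoresis; fitting is bidirectional.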

[19] = biological target: Paired box protein Pax-6 (Homo sapiens) (UniProt P26367); assay: ATG_Pax6_CIS: Attagene CIS-FACTORIAL HepG2 Assay for human Paired Box 6 (PAX6) (AID 2282956); settings: HepG2 CIS-FACTORIAL PAX6 reporter transcription, RNA readout; actives raise or lower the signal
Summary of the method: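 Fluorescent RT-PCR products separated by capillary electrophoresis report PAX6-linked promoter mRNA in HepG2 cells 24 h post-dose. Curves fitted bidirectionally, DMSO as negative control.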

[20] = ATG_RORE_CIS: Attagene CIS-FACTORIAL HepG2 Assay for human RAR-related Orphan Receptor Element (RORE) (AID 2282959); settings: HepG2 Attagene cis-factorial RORE reporter, mRNA; actives raise or lower the signal
Summary of the method: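 Transiently transfected HepG2 reporter cells were treated 24 h. Reporter transcripts were detected by RT-PCR and capillary electrophoresis, with bidirectional fitting against DMSO.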

Measured: AC50

Chain of Signal transducer and activator of transcription 3 (Homo sapiens) (P40763 whole entry, looked up): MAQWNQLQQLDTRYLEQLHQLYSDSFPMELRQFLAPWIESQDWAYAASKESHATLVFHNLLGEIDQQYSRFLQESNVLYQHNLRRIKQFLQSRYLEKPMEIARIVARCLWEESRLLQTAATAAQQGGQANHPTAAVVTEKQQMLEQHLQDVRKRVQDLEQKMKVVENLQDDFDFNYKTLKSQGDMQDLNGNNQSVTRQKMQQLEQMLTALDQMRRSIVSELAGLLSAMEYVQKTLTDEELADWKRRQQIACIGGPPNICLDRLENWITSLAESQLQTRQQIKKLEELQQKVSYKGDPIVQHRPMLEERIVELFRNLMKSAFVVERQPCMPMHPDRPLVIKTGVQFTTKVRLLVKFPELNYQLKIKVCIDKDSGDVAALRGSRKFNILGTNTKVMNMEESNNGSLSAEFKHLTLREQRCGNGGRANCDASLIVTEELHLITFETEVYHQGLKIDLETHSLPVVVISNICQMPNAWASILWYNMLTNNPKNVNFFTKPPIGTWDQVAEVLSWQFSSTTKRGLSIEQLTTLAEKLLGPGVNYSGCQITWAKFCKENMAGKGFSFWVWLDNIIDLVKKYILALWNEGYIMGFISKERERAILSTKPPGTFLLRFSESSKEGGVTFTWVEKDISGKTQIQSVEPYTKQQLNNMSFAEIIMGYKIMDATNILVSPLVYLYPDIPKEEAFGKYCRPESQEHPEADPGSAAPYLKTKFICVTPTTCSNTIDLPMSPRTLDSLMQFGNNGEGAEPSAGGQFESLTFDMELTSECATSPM
Chain of Hepatocyte nuclear factor 6 (Homo sapiens) (Q9UBC0 whole entry, looked up, the tested form may be a part): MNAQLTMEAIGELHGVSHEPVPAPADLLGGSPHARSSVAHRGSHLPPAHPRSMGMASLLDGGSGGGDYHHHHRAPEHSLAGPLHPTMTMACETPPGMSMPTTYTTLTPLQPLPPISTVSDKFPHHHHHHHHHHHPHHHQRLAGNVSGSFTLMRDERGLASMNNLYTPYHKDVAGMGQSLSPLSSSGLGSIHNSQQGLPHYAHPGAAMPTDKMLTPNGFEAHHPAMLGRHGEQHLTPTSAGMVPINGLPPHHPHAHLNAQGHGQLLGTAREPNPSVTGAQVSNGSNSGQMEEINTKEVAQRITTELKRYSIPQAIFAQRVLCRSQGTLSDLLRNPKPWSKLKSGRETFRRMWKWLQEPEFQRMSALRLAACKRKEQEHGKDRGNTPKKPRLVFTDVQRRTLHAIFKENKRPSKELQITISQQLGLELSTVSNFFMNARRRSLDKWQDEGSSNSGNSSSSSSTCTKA
Chain of Hypoxia-inducible factor 1-alpha (Homo sapiens) (Q16665 whole entry, looked up): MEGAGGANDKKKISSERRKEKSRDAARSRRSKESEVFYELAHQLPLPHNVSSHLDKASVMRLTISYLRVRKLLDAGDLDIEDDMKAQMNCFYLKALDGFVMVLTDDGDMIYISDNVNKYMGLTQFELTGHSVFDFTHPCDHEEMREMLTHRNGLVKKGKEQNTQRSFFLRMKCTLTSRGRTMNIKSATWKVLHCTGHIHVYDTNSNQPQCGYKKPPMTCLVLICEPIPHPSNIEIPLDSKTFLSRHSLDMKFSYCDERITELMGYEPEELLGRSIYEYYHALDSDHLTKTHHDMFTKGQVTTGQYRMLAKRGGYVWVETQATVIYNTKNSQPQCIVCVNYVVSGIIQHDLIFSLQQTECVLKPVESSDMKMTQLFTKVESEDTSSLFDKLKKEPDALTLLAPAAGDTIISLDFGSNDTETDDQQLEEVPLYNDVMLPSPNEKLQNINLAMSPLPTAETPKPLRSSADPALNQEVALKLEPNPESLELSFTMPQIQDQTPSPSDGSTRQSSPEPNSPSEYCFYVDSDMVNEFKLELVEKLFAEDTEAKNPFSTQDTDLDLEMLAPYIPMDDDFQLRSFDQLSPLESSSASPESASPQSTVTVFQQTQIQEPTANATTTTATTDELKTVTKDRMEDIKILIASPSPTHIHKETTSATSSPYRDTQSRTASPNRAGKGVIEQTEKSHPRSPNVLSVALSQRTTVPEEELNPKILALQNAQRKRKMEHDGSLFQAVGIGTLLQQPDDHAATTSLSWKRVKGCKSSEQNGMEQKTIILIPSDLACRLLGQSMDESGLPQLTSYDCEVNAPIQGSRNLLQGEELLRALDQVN
Chain of Heat shock factor protein 1 (Homo sapiens) (Q00613 whole entry, looked up): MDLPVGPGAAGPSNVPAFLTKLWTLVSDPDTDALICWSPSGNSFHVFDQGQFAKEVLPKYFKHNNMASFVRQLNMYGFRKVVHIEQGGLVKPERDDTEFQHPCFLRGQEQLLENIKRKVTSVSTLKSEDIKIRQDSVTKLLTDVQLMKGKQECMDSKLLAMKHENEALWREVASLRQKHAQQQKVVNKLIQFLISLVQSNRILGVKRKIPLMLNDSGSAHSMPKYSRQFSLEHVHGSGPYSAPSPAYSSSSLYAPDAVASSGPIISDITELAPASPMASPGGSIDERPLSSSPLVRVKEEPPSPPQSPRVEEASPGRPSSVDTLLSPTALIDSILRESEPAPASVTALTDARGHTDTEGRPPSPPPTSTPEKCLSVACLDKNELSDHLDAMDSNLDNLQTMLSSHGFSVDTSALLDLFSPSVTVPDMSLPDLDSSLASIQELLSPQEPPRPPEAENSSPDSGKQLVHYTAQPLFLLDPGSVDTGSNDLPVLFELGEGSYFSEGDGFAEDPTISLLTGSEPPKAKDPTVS
Chain of Paired box protein Pax-6 (Homo sapiens) (P26367 whole entry, looked up): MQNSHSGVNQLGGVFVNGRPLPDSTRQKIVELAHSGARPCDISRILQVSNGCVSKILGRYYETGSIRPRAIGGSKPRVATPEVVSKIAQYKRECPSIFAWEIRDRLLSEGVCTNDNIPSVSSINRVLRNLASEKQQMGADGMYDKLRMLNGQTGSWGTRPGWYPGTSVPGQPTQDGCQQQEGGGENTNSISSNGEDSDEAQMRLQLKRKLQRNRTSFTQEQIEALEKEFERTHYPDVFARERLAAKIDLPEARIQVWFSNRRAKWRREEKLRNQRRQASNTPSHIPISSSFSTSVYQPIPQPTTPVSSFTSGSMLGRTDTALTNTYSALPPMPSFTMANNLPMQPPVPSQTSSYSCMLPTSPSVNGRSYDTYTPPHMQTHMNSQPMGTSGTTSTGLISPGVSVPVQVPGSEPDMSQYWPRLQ
Chain of Transcription factor Sp1 (Homo sapiens) (P08047 whole entry, looked up, the tested form may be a part): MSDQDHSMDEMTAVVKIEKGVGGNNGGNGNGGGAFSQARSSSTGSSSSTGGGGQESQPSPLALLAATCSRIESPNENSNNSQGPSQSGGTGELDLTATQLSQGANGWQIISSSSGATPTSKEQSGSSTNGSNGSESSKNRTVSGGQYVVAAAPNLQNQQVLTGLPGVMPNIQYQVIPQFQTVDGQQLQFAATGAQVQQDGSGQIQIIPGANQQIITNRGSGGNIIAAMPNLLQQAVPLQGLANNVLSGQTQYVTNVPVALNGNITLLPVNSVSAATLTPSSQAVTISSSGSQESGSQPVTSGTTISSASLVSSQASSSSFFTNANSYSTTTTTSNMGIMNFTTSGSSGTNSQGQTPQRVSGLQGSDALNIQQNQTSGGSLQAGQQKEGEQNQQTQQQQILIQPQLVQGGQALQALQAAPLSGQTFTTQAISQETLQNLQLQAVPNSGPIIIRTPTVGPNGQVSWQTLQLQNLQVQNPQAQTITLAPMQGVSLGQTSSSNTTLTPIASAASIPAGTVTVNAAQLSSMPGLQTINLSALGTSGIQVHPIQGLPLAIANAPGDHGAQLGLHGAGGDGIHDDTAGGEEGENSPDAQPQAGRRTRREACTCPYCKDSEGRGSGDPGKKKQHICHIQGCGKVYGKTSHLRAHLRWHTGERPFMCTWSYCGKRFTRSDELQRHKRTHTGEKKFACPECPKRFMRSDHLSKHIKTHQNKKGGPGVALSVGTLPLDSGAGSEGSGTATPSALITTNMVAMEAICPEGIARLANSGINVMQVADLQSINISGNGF

CC(=O)CC(C)C
not listed: [19] | [20]
inactive: all other assays above

O=C1NS(=O)(=O)c2ccccc21
inactive: [1] | [2] | [3] | [4] | [6] | [19] | [8] | [9] | [10] | [11] | [12] | [13] | [14] | [15] | [16] | [17]
active: [8] 55.9 µM

O=C(c1ccccc1)c1ccccc1
active: [8] 51.4 µM
inactive: [1] | [2] | [3] | [5] | [6] | [8] | [20] | [11] | [12] | [13] | [14] | [15] | [16] | [18]

c1cnc2c(c1)ccc1cccnc12
inactive: [1] | [2] | [4] | [5] | [6] | [7] | [19] | [8] | [10] | [11] | [12] | [13] | [14] | [15] | [16] | [17] | [18]
active: [5] 144 µM | [7] 100 µM | [18] 161 µM

Cc1[nH]nc2c1N=C(c1ccccc1Cl)c1cc([N+](=O)[O-])ccc1N2
active: [11] 0.357 µM | [14] 0.288 µM | [15] 3.71 µM
not listed: [5] | [8] | [9]
inactive: all other assays above

CN(C)CCOC(c1ccccc1)c1ccccc1
active: [8] 151 µM | [12] 45.5 µM
not listed: [3] | [4] | [7] | [9] | [18] | [20]
inactive: all other assays above

c1ccc2c(c1)CCC2
active: [3] 36.5 µM
not listed: [5] | [20]
inactive: all other assays above

Cc1ccccc1C(OCCN(C)C)c1ccccc1 (configuration not stated)
inactive: [1] | [2] | [4] | [6] | [7] | [20] | [10] | [11] | [13] | [14] | [15] | [17]
active: [6] 151 µM

NNc1nc(-c2ccc([N+](=O)[O-])cc2)cs1
not listed: [5] | [9] | [10] | [12] | [17] | [20]
inactive: all other assays above

CCCCN(C)C
active: [8] 26.9 µM
not listed: [5] | [20]
inactive: all other assays above

CCOC(C)=O
not listed: [5] | [19]
inactive: all other assays above

NCCN
active: [8] 164 µM
inactive: [1] | [2] | [3] | [4] | [6] | [19] | [8] | [9] | [20] | [10] | [11] | [12] | [13] | [14] | [15] | [16] | [17]

O=C(CCCN1CCC(O)(c2ccc(Cl)cc2)CC1)c1ccc(F)cc1
active: [1] 62.4 µM | [6] 33.4 µM | [19] 51.2 µM | [20] 52.4 µM | [11] 33.4 µM | [12] 5.07 µM | [13] 59.5 µM | [14] 33.4 µM | [16] 53.8 µM
inactive: [2] | [10] | [15] | [17]

CN(Cc1cnc2nc(N)nc(N)c2n1)c1ccc(C(=O)N[C@@H](CCC(=O)O)C(=O)O)cc1
active: [8] 58.9 µM
not listed: [3] | [9] | [18] | [19]
inactive: all other assays above

O=P(O)(O)CCC(F)(F)C(F)(F)C(F)(F)C(F)(F)C(F)(F)C(F)(F)C(F)(F)C(F)(F)F
not listed: [5] | [20]
inactive: all other assays above
